Screens deposited in PubChem by National Center for Advancing Translational Sciences (NCATS).
Shown are actives, neighbours in structure and some others; about 2.3% of the full set was active somewhere.
USP1-UAF1 inh = inhibitors of human USP1/UAF1 deubiquitinase. O94782. recombinant USP1/UAF1, Ub-Rhodamine cleavage fluorescence. Potency, µM (highest dose often 57.1 µM), without a hit: at the highest dose activity change, negative = inhibition, actives largely listed as inhibitors. actives 0.23% (n = 390,000); note: potency is the fitted concentration of half-maximal effect; nearly all actives have a fitted effect of over 60% in size
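USP1/UAF1 complex at 1 nM was preincubated with compound for 15 min at room temperature, then Ub-Rho substrate (150nM final) was added. Fluorescence (480/540 nm) was read kinetically, 6 reads every 60 seconds.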
Tau fibril ThT = tau fibrillization inhibition (ThT binding); P10636; recombinant tau K18 P301L, heparin-induced fibrillization, ThT fluorescence; Potency, µM (series often up to 57.4 µM), for the others: top-dose activity, negative = inhibition, most hits filed as inhibitors; actives 2.1% (n = 270,000); AID 1460; note: potency is the fitted concentration of half-maximal effect; nearly all actives have a fitted effect of over 55% in size
Target sequence (P10636 561-689 P618L limits assumed): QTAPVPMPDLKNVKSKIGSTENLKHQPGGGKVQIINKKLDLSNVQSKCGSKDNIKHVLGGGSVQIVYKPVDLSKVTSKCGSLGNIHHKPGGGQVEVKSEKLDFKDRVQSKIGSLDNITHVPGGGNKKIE
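Fibril formation assay: tau K18 P301L at 15 uM with trace Alexa 594 label, heparin inducer 20 uM, pH 7 sodium acetate buffer, 37 C for 6 hr; endpoint ThT signal.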
FBPA coupling cs = coupling enzyme interference in Giardia aldolase counter-screen | coupling enzyme system counterscreen, AmpLite Red fluorescence | activity change, negative = inhibition, % at 58.2 µM, hits read low | actives 0.67% (n = 290,000); in the data active = activity change below about -30%
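Final compound at 57.5 uM, incubated 10 min at RT with coupling enzyme reagent (glyceraldehyde-3-phosphate), then 20 min with substrate and AmpLite Red detection. Fluorescence read at 525/598 nm; tests interference with the coupling assay, not aldolase inhibition.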
Tau fluor counter = counter-screen for tau fibril formation inhibitors. tau K18 P301L Alexa594 fluorescence, heparin fibrillization. Potency, µM (doses to about 57.7 µM), for inactives: at the highest dose activity change, negative = decrease. actives 0.93% (n = 280,000); note: potency is the fitted concentration of half-maximal effect; nearly all actives have a fitted effect of over 55% in size
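Human tau K18 P301L (15 uM unlabeled, 0.24 uM Alexa 594-labeled) in 100 mM sodium acetate pH 7 with 20 uM heparin, 6 hr at 37 C. ThT 30 uM added, 1 hr ambient; Alexa 594 FP and total fluorescence read at 555/632 nm.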
Tau FP inhib = inhibitors of human tau fibril formation | AID 1468 | K18 P301L tau heparin fibrillization, Alexa594 FP, 6 h | actives 0.39% (n = 280,000) | Potency, µM (highest dose often 57.7 µM), inactives show top-dose activity, negative = inhibition, actives largely listed as inhibitors | P10636; note: potency is the fitted concentration of half-maximal effect; nearly all actives have a fitted effect of over 55% in size
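Compound effects on tau fibrillization are measured by Alexa 594 fluorescence polarization (ex 555, em 632 nm). K18 P301L tau is used at 15 uM with 0.24 uM labeled tracer, and 20 uM heparin induces aggregation over 6 hr at 37 C.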
Active calls of the source: *; ? = inconclusive; . = no result given; ! = not confirmed by another sample; [ ] = remark or other dose. Unless noted, calls come from the whole dose curve; as a rule, active = well fitted curve in the direction sought with a large enough effect; inconclusive = small, poorly fitted or top-dose-only effect, or another doubt; inactive = no such curve, though single readings can be large; an effect the other way counts as inactive or inconclusive. % is set by controls: 0 for no effect and ±100 for the full control effect.

SMILES	USP1-UAF1 inh	Tau fibril ThT	FBPA coupling cs	Tau fluor counter	Tau FP inhib
O=C(NCc1ccco1)c1cc2c(s1)CSC2	-18%	28µM*	-4	-18%	?
COc1ccc(Nc2nc3ccc(OC)cc3s2)cc1	-12%	13µM*	-3	14µM*[quencher]	-9%
COc1ccc(C2NC(=O)N(C)C3=C2C(=O)N(c2ccc(C)cc2)C3)cc1 (stereo not drawn)	-3%	1%	.	-4%	-6%
COc1ccc(NC(=O)c2sc3nc4c(cc3c2N)CN(C(C)C)CC4)c(OC)c1	-29%	13µM*	.	14µM*[quencher]	?
CC(C)Oc1ccc(CNC(=O)c2ccc(NC(=O)N3CCSc4ncccc43)cc2)cc1	?	-17%	.	-29%	-7%
Cc1ccc(-c2cc(O)cc3sc(=O)oc23)cc1C	-27%	?	0	16µM*[quencher]	22µM*
O=C(Cc1coc2ccc3ccccc3c12)N1CCCC1	-20%	9%	-37*	10%	6%
Cc1cc(N2CCN(C)CC2)nc2ccc(NC(=O)c3ccc4c(c3)OCO4)cc12	-2%	?	5	?	14%
Cc1ccc(SC2=C(Sc3ccc(C)cc3)C(=O)c3ccccc3C2=O)cc1	?	3.2µM*	-30	2.5µM*[quencher]	14µM*
CCc1ccc(-n2nc(C)c3c(C)cc(=O)n(CC(=O)Nc4ccc(C(C)=O)cc4)c32)cc1	-10%	17%	.	-7%	-10%
O=C(Cc1cccc2ccccc12)Nc1ccc(OC(F)F)c(Cl)c1	?	4%	-10	?	?
CCCCN(CCCC)S(=O)(=O)c1ccc(NS(=O)(=O)c2ccc(NC(C)=O)cc2)cc1	-9%	?	12	?	22µM*
N#Cc1ccccc1NC1=CC(=O)CCC1	-3%	2%	1	4%	6%
Cc1ccc(S(=O)(=O)NN2C(=O)/C(=C/c3cccc(F)c3)SC2=S)cc1	-27%	.	8	.	.
O=C1C(NS(=O)(=O)c2cccs2)=C(N2CCN(c3cccc(Cl)c3)CC2)C(=O)c2ccccc21	-23%	4µM*	-23	8.9µM*[quencher]	?
O=C1/C(=C/c2ccc(O)c(O)c2)Oc2ccccc21	.	.	-10	.	.
COc1cc(O)cc2cc3c(c(O)c12)C(=O)CC(C)(O)O3 (stereo not drawn)	?	25µM*	-43*	?	-14%
O=C(Nc1cccc(Cl)c1)Nc1cc(S(=O)(=O)N2CCCCC2)ccc1Cl	-12%	15%	1	?	11µM*
Cc1nc2ccc(N=NN(C)C)cc2[nH]1	-24%	10µM*	-35*	?	?
O=[N+]([O-])c1ccc(/C=N/N=C/c2ccc([N+](=O)[O-])o2)o1	-9%	13µM*	-20	?	?
Cc1c(Nc2cc(Cl)c3nonc3c2[N+](=O)[O-])c(=O)n(-c2ccccc2)n1C	-6%	4µM*	-6	10µM*[quencher]	?
O=C(N/N=C\c1ccccc1O)c1ccccc1O	.	-4%	-4	-15%	-5%
c1ccc(N2CCN(c3nc(-c4cccs4)nc4ccccc34)CC2)cc1	-7%	?	2	-16%	-5%
O=C(CC(=O)N/N=C/c1ccc(Cl)cc1Cl)NCc1ccccc1	-12%	2%	-14	4%	-8%
O=[N+]([O-])c1cccc(NNS(=O)(=O)c2ccccc2F)c1	-7%	.	-30*	.	.
SMILES	USP1-UAF1 inh	Tau fibril ThT	FBPA coupling cs	Tau fluor counter	Tau FP inhib
CN(C)C(=O)/N=N/C(=O)N(C)C	.	7.9µM*	.	-19%	14µM*
COC(=O)C1=C(O)/C(=C\c2ccc(CNS(=O)(=O)c3ccc(Cl)cc3)o2)N=C1C	-8%	?	-27	-20%	-7%
Oc1[nH]c2ccccc2c1N=Nc1ccc(F)cc1	?	2µM*	-1	-28%	2%
Cc1ccc2[nH]c(C)c(/C=C/c3cc[n+](C)cc3)c2c1	?	.	1	.	.
COc1ccc(N/C=C\C(=O)c2ccc3c(c2)OCO3)cc1OC	-20%	2.8µM*	1	?	1%
COc1cc(NC(=O)CC(C)S(=O)(=O)c2ccc3c(c2)CCN3C(C)=O)cc(OC)c1OC (stereo not drawn)	-19%	7%	.	10%	-7%
CCC(Sc1nc2n[nH]c(C)c2c(=N)n1-c1ccc(Br)cc1)C(=O)N(CC)CC (stereo not drawn)	?	-1%	.	-21%	-12%
O=C(CSc1nc2ccc(S(=O)(=O)N3CCOCC3)cc2[nH]1)N1CCOCC1	-12%	28µM*	1	-26%	?
COC(=O)CCCC1=CC2=CC(=O)C(C)(OC(=O)c3cccs3)C(=O)C2=CN1Cc1ccc2c(c1)OCO2 (stereo not drawn)	?	13µM*!	-20	-8%[11.6 µM]	?
COCOc1ccc(Br)cc1C(=O)/C=C\c1ccc2c(c1)OCO2	.	-16%[11.5 µM]	0	-11%[11.6 µM]	-2%[11.6 µM]
COc1ccc(COC(=O)N/N=C2/C[C@@H](O)[C@@H](O)[C@@H]3[C@@H]4C(=O)N(C(C)(C)C)C(=O)[C@H]4CC[C@@H]23)cc1	.	-7%[11.5 µM]	1	-5%[11.6 µM]	1%[11.6 µM]
Cc1ccc(S(=O)(=O)/N=C/c2c(O)ccc3ccccc23)cc1	8%	.	-32*	.	.
Cc1ccc(C(=O)Nc2ccc(N3CCCC3)cc2)c(C)c1	-13%	14µM*	0	-26%	2%
COc1cc(Cl)c(C)cc1NC(=O)CCn1c(=O)c2cccn2c2cccnc21	-25%	9%	.	-1%	-3%
COc1ccc(OC)c2c1C(=O)CC2C (stereo not drawn)	-20%	.	.	.	.
Cc1ccc(NC(CNS(=O)(=O)c2ccc(Cl)cc2)c2ccccc2)cc1 (stereo not drawn)	-30%	1%	1	4.5µM*[quencher]	7%
COc1ccc(NC(=O)c2cc(C(C)=O)n3ccccc23)cc1Cl	-3%	-13%	.	28µM*[quencher]	?
N#C/C(=C\c1ccc(-c2ccc([N+](=O)[O-])cc2)o1)C(=O)Nc1nc(-c2cccs2)cs1	-6%	2.2µM*	-7	?	7%
O=C(NCc1ccc(F)cc1)c1ccc(N2CCOCC2)c([N+](=O)[O-])c1	-16%	.	4	.	.
O=[N+]([O-])c1c(NCc2ccco2)ccc2nonc12	?	-13%	-1	0%	13%
N#Cc1ccc2ccn(CC(=O)N3CCCc4ccccc43)c2c1	0%	-2%	-39*	-15%	7%
COc1cccc(-c2cc(NCc3cccc(C)c3)ncn2)c1	.	.	-1	.	.
COc1ccc(-c2nc(-c3cccs3)c(-c3cccs3)[nH]2)cc1OC	-10%	?	-2	10µM*[quencher]	10%
COc1ccc(-c2cn[nH]c2-c2ccc(OCc3ccc(F)cc3)cc2O)cc1OC	-20%	-15%	-11	8.9µM*[quencher]	?
